Experimental data as given in PubChem BioAssay (NCATS).
Records with an inconclusive call do not appear. Active and inactive are the calls of the source. The call rests on the fitted dose curve; in most records, active means well fitted inhibition curve with a large enough effect; inconclusive means small, poorly fitted or top-dose-only effect; inactive means no such curve, though single readings can be large or run the other way.

Test: BET inhibitor-based combinations targeting novel dependencies in MECOM-rearranged (r) AML: SET-2 cell line (AID 2202231);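 on viability: plate controls were DMSO treated cells for no effect and wells without cells for full effect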
Settings: SET-2 AML cells viability, CellTiter-Glo luminescence, 48 h; viability: hits give low values, concentration not given here
Summary of the method: (§1)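 Cells were plated at 500 per well and exposed to an 11-point dose series of each drug for 48 hr. Viability was measured by CellTiter-Glo luminescence, normalized to DMSO and empty-well controls, and summarized as AUC and per-cell-line Z-AUC.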
Further: nearly all actives have a fitted effect of over 35% in size.
Potency means the concentration at half of the fitted maximal effect.

Structure (SMILES)	Potency	viability
O=C(Nc1ccncc1)C(=O)c1cn(Cc2ccc(Cl)cc2)c2ccccc12	525 nM (active)	
CN1C(=O)COc2c(C(=O)NC3CN4CCC3CC4)cc(Cl)cc21 (stereo not drawn)		95.7% (inactive)
COC(=O)[C@@]12OC[C@]34[C@H]([C@@H](O)[C@@H]1O)[C@@]1(C)CC(=O)C(O)=C(C)[C@@H]1C[C@H]3OC(=O)[C@H](OC(=O)/C=C(\C)C(C)C)[C@@H]24	26.3 nM (active)	
N[C@@H]1C[C@H]1c1ccccc1		95.9% (inactive)
C/C(O)=C(\C#N)C(=O)Nc1cc(Br)ccc1Br		90% (inactive)
C[C@H]1[C@H](O)[C@@H](C)/C=C/C=C/CC/C=C/C=C/C=C/C=C/[C@H](O[C@@H]2O[C@H](C)[C@@H](O)[C@H](N)[C@@H]2O)C[C@@H]2O[C@](O)(C[C@@H](O)[C@H](O)CC[C@@H](O)C[C@@H](O)C[C@@H](O)CC(=O)O[C@H]1C)C[C@H](O)[C@H]2C(=O)O		99% (inactive)
COc1cc(C)[nH]c(=O)c1CNC(=O)c1c(C)n([C@H](C)C2CCN(CC(F)(F)F)CC2)c2ccccc12		101% (inactive)
CC1(C)CC[C@]2(NC(=O)C(C)(F)F)CC[C@]3(C)[C@H](C(=O)C=C4[C@@]5(C)C=C(C#N)C(=O)C(C)(C)[C@@H]5CC[C@]43C)[C@@H]2C1	1660 nM (active)	
CC(C)C[C@H](CN)CC(=O)O		113% (inactive)
CC(C)[C@]12O[C@H]1[C@@H]1O[C@@]13[C@@]1(C)CCC4=C(COC4=O)[C@@H]1C[C@@H]1O[C@@]13C2=O	83.3 nM (active)	
CC(C)(NC(=O)O[C@@H]1CN2CCC1CC2)c1csc(-c2ccc(F)cc2)n1		91.1% (inactive)
C[C@@]12OC(=O)[C@]1([C@@H](O)[C@@H]1C=CCCC1)NC(=O)[C@@H]2CCCl	26.3 nM (active)	
C[C@]12CC[C@H]3[C@@H](CC[C@@]45O[C@@H]4C(O)=C(C#N)C[C@]35C)[C@@H]1CC[C@@H]2O		112% (inactive)
CC(=O)O[C@@]12CO[C@@H]1C[C@H](O)[C@@]1(C)C(=O)[C@H](O)C3=C(C)[C@@H](O)C[C@@](O)([C@@H](OC(=O)c4ccccc4)[C@H]21)C3(C)C		103% (inactive)
CC1(C)C(=O)N(c2ccc(C#N)c(C(F)(F)F)c2)C(=S)N1Cc1ccc(-c2cn[nH]n2)cc1	16600 nM (active)	
CC(=O)OC[C@H]1O[C@@H]([S-])[C@H](OC(C)=O)[C@@H](OC(C)=O)[C@@H]1OC(C)=O.CC[PH+](CC)CC.[Au]	1180 nM (active)	
COc1cc([C@@H]2c3cc4c(cc3[C@@H](O)C3COC(=O)C32)OCO4)cc(OC)c1O (stereo partly drawn)	468 nM (active)	
COc1cc(C(=O)N2CC[C@@H](O)[C@@H](N)C2)cc2nc(-c3cc4ccccc4n3CC3CC3)n(C)c12		103% (inactive)
CC(C)CC(N(C)C)C1(c2ccc(Cl)cc2)CCC1 (stereo not drawn)		99.9% (inactive)
COC(=O)[C@]12CCC(C)(C)C[C@H]1[C@H]1C(=O)C=C3[C@@]4(C)C=C(C#N)C(=O)C(C)(C)[C@@H]4CC[C@@]3(C)[C@]1(C)CC2	2350 nM (active)	
O=P1(NCCCl)OCCCN1CCCl (stereo not drawn)		115% (inactive)
O=S(=O)(F)Cc1ccccc1		112% (inactive)

Test: BET inhibitor-based combinations targeting novel dependencies in MECOM-rearranged (r) AML: OCI-AML3 cell line (AID 2202232);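 on viability (% of control): plate controls were DMSO vehicle wells for no effect and wells without cells for full effect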
Settings: CellTiter-Glo luminescence, 48 h; Potency: OCI-AML3 viability; series mostly up to 46 µM; viability (% of control): at the top concentration
Summary of the method: as §1

Structure (SMILES)	viability (% of control)	Potency
CN1C(=O)COc2c(C(=O)NC3CN4CCC3CC4)cc(Cl)cc21 (stereo not drawn)	104% (inactive)	
N[C@@H]1C[C@H]1c1ccccc1	93.7% (inactive)	
N#CC(O[C@@H]1O[C@H](CO[C@@H]2O[C@H](CO)[C@@H](O)[C@H](O)[C@H]2O)[C@@H](O)[C@H](O)[C@H]1O)c1ccccc1 (stereo partly drawn)	87.4% (inactive)	
C[C@]12COC(=O)C[C@@H]1CC[C@@H]1[C@@H]2CC[C@@]2(C)[C@H]1CC[C@]2(C)O	88.7% (inactive)	
O=c1cccc2n1CC1CNC[C@H]2C1	122% (inactive)	
C/C(O)=C(\C#N)C(=O)Nc1cc(Br)ccc1Br	78.5% (inactive)	
CC1(C)CC[C@]2(NC(=O)C(C)(F)F)CC[C@]3(C)[C@H](C(=O)C=C4[C@@]5(C)C=C(C#N)C(=O)C(C)(C)[C@@H]5CC[C@]43C)[C@@H]2C1		1480 nM (active)
C/C=C(\C)C(=O)N[C@@H](c1ccccc1)[C@@H](O)C(=O)O[C@H]1C[C@@]2(O)[C@@H](OC(=O)c3ccccc3)[C@@H]3[C@]4(OC(C)=O)CO[C@@H]4C[C@H](O)[C@@]3(C)C(=O)[C@H](OC(C)=O)C(=C1C)C2(C)C		13.2 nM (active)
COC12C(COC(N)=O)C3=C(C(=O)C(C)=C(N)C3=O)N1CC1C2N1C (stereo not drawn)	112% (inactive)	
CC(N[C@H]1C[C@@H]1c1ccccc1)c1ccc2c(c1)OCCO2 (stereo partly drawn)	77.6% (inactive)	
CC(C)[C@]12O[C@H]1[C@@H]1O[C@@]13[C@@]1(C)CCC4=C(COC4=O)[C@@H]1C[C@@H]1O[C@@]13C2=O		59 nM (active)
C[C@@H]1O[C@@H](O[C@@H]2C=C3CC[C@@H]4[C@H](CC[C@]5(C)[C@@H](c6ccc(=O)oc6)CC[C@]45O)[C@@]3(C)CC2)[C@H](O)[C@H](O)[C@H]1O		14.8 nM (active)
CO/C1=C/C(C)=C\[C@@H](C)[C@@H](O)[C@@H](C)C/C(C)=C\C=C/[C@H](OC)[C@@H]([C@@H](C)[C@@H](O)[C@H](C)[C@@]2(O)C[C@@H](O)[C@H](C)[C@@H](C(C)C)O2)OC1=O		124 nM (active)
CO[C@H]1CCC(O[C@H]2C[C@H]([C@]3(C)CC[C@]4(C[C@H](O)[C@@H](C)[C@@H]([C@@H](C)/C=C(\C)C(=O)[C@H](C)C[C@H](C)C(=O)O)O4)O3)O[C@]3(O[C@@H]([C@H]4O[C@@](O)(CO)[C@H](C)C[C@@H]4C)C[C@@H]3C)[C@@H]2C)O[C@@H]1C (stereo partly drawn)		235 nM (active)
C/C(=C\c1csc(C)n1)[C@@H]1C[C@@H]2O[C@]2(C)CCC[C@H](C)[C@H](O)[C@@H](C)C(=O)C(C)(C)[C@@H](O)CC(=O)O1		5.9 nM (active)
CCCCCCC(C)(C)c1cc(O)c2c(c1)OC(C)(C)C1CC=C(CO)C[C@H]21 (stereo partly drawn)		26300 nM (active)
CC1(C)C(=O)N(c2ccc(C#N)c(C(F)(F)F)c2)C(=S)N1Cc1ccc(-c2cn[nH]n2)cc1		11800 nM (active)
CC(=O)OC[C@H]1O[C@@H]([S-])[C@H](OC(C)=O)[C@@H](OC(C)=O)[C@@H]1OC(C)=O.CC[PH+](CC)CC.[Au]		296 nM (active)
O=C(NCCCNc1nc(Nc2ccc(N3CCOCC3)cc2)ncc1C1CC1)C1CCC1		14800 nM (active)
Cc1[nH]ncc1-c1cc2nc([C@@H]3CC4CCN3CC4)[nH]c(=O)c2s1		9340 nM (active)
O=S(=O)(F)Cc1ccccc1	93.5% (inactive)	
